This is a sample that favours compounds with a hit; in the whole collection about 2% have one here.
A3G deaminase – blocks human APOBEC3G single-stranded DNA deamination. recombinant A3G, ssDNA deamination FAM/TAMRA fluorescence. 330,000 compounds, 0.28% hits. inhibition, % at 20 µM. Q9HC16;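 active = inhibition of at least 40% at 20 µM, with no more than 30% in the related APOBEC3A deaminase screen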
Target sequence (Q9HC16 whole entry, looked up): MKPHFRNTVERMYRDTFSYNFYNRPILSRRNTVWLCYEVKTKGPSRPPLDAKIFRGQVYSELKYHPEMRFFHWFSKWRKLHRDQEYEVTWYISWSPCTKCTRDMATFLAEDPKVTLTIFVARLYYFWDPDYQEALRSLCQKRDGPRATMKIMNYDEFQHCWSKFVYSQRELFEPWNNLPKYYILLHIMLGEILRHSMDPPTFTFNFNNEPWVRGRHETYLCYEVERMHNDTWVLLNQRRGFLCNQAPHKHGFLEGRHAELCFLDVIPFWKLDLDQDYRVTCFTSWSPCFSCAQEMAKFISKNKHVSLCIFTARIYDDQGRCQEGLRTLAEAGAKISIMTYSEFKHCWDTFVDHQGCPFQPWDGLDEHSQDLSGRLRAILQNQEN
A3A deaminase – inhibitors of human APOBEC3A DNA deaminase. P31941. recombinant A3A, FAM/TAMRA ssDNA deamination fluorescence. inhibition, % at 20 µM. 330,000 compounds, 0.41% hits. AID 493011;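 active = at least 40% inhibition at 20 µM here, with at most 30% in a related deaminase screen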
Target sequence (P31941 whole entry, looked up): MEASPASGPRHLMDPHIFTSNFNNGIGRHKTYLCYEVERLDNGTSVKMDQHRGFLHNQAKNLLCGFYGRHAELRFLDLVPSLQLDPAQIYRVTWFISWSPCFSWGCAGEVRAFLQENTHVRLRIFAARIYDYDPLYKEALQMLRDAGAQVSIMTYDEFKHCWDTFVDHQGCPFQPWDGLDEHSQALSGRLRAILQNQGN
PfGluPho inh – PfG6PD (Plasmodium falciparum) enzyme inhibition; inhibition, % at 20 µM; PfGluPho enzyme, NADPH resazurin-diaphorase fluorescence; 350,000 compounds, 0.78% hits;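 active = inhibition reaching at least a set limit at 20 µM in the primary screen, cut at about 59% in these data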
GC-A act – GC-A (human) enzyme activation. activation, % at 10 µM. 370,000 compounds, 0.14% hits. HEK293 GC-A cells, cGMP TR-FRET, EC30 ANP; 0% at EC30 ANP, 100% saturating ANP. P16066; in the data active = activation above about 40%
NPR2 activator – GC-B (human) receptor activation | P20594 | 370,000 compounds, 0.11% hits | HEK293-GC-B cells, CNP EC30, cGMP TR-FRET; 0% at EC30 CNP, 100% saturating CNP | activation, % at 10 µM;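 active = activation at 10 µM reaching about 35% in either raw or pattern-adjusted values, limit read from the data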
Neddyl block – cullin neddylation inhibition | TR-FRET cullin neddylation, biochemical | inhibition, % at 25 µM | 360,000 compounds, 0.58% hits; in the data active = inhibition above about 36%
Neddyl conf – cullin neddylation inhibition, confirmation | calls only at 25 µM | 1,800 compounds, 13% hits | AID 652217 | TR-FRET cullin neddylation biochemical assay | shares compounds with Neddyl block; in the data active = inhibition above about 40%;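 also: neddylation substrate is the cullin 1 ring ligase complex with SKP2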
Each line names hits and unclear results; the compound was inactive in the other large screens (follow-up assays come after a bar, where shown).

Cc1ccc(/C=C/C(=O)N2CCN(S(=O)(=O)c3c(C)c(C)cc(C)c3C)CC2)o1	none
O=C(OC12CCCN(C1)/C(=C/c1cccc(Cl)c1)C2)c1ccno1 (stereo unspecified)	none (no result: A3G deaminase, A3A deaminase, PfGluPho inh, Neddyl block)
Cc1c(C)n(CCCN(C)C)c2ncnc(Nc3ccccc3)c12	Neddyl block 41.9 | Neddyl conf inactive
COc1cccc(/C=C/C(=O)OCC(=O)Nc2cccc(S(=O)(=O)NC3=NCCCCC3)c2)c1	Neddyl block 42.1
CN(C)c1cccc(C(=O)NCCCSc2ccccc2)c1	Neddyl block 48.8
Cc1ccc(-n2c(SCC(=O)Nc3ccccc3-c3ccccc3)nnc2-c2ccccc2)cc1	none (no result: A3G deaminase, A3A deaminase, PfGluPho inh, Neddyl block)
CN(C(=O)c1cn(C)c2ccccc12)c1ccc(Oc2cccnc2)cc1	none (no result: A3G deaminase, A3A deaminase, PfGluPho inh, Neddyl block)
O=C(N/N=C/c1cccnc1)c1ccc(CN2c3cccc4cccc(c34)S2(=O)=O)cc1	Neddyl block 46.2 | Neddyl conf active
Nc1nccnc1C(=O)OCC(=O)NCCc1ccc(S(N)(=O)=O)cc1	Neddyl block 62.6
O=C(O)c1cccc(N2CCCC2)c1	Neddyl block 38.8
COC(=O)[C@]12C[C@H](CC(=O)NCCC(C)C)C(=O)N(CCc3ccc(OC)c(OC)c3)C1=C[C@H](C(C)C)O[C@@H]2C1CC1	none (no result: A3G deaminase, A3A deaminase, PfGluPho inh, Neddyl block)
Nc1ccc(C(=O)N/N=C/c2sc(N3CCOCC3)nc2-c2ccccc2)cc1	Neddyl block 48.2 | Neddyl conf inactive
Cc1cccn2c(=O)c3cc(C(=O)N4CCCCC4)sc3nc12	none (not shown: Neddyl block)
Cn1cc(-c2ccc(Cl)cc2)cc(C#N)c1=O	Neddyl block 46.2 | Neddyl conf inactive
Cc1cc(C(=O)N/N=C/c2sc(N3CCOCC3)nc2-c2ccccc2)c(C)o1	none
O=C(N/N=C/c1c(O)n(Cc2ccccc2)c(=O)c2ccccc12)c1cccnc1	Neddyl block 42.2
CCOC(=O)C(C)Sc1nc(-c2ccco2)cc(C(F)(F)F)c1C#N (stereo unspecified)	Neddyl block 40.7
COc1ccc(CC(=O)NNC(=O)c2cnccn2)cc1	none
CCOC(=O)C1=C(C)NC(C)=C(C(=O)OCC)C1C(=O)OCC(=O)NCc1ccccc1	none (not shown: Neddyl block)
Cc1cccc(C)c1NC(=O)c1ccc(OCc2c(C)noc2C)cc1	Neddyl block 49.9 | Neddyl conf inactive
COC(=O)CCN(Cc1ccc(OC)cc1OC)S(=O)(=O)c1ccccc1Br	none (no result: A3G deaminase, A3A deaminase, PfGluPho inh, Neddyl block)
CCC(CO)Nc1cccc2c1S(=O)(=O)N(Cc1cn(Cc3ccc(F)cc3)nn1)Cc1ccccc1O2 (stereo unspecified)	none (no result: A3G deaminase, A3A deaminase, PfGluPho inh, Neddyl block)
CC(NC(=O)C1=CC=CN2CCS(=O)(=O)N=C12)c1ccc(Cl)cc1Cl (stereo unspecified)	Neddyl block 55.2
O=c1c2ccccc2n(Cc2ccco2)n1[C@@H](Cc1ccccc1)Cn1cc(-c2ccc(-c3ccccc3)cc2)nn1	none (no result: A3G deaminase, A3A deaminase, PfGluPho inh, Neddyl block)
Cc1cccc(/C=N/n2c(-c3cc(-c4ccccc4)n[nH]3)n[nH]c2=S)c1	none
NC(=O)c1c(NC(=O)C2COc3ccccc3O2)sc2c1CCN(Cc1ccccc1)C2 (stereo unspecified)	none
O=C(Nc1cc(Cl)cc(Cl)c1)c1coc(=O)c(Br)c1	Neddyl block 40.1 | Neddyl conf inactive
COc1cc(NC(C)=O)ccc1-c1cc2ccccc2oc1=O	Neddyl block 41.7 | Neddyl conf inactive
O=C(NCc1cccnc1)Nc1ccc2c(c1)OCO2	none
Cc1cccc(C(=O)NCC(=O)NCCCSc2ccccc2)c1	none
CCOC(=O)c1nn(-c2ccccc2C)c2nc(CC(C)C)c(C#N)c(=O)n12	Neddyl block 40.3 | Neddyl conf inactive
COc1ccc(OC)c(S(=O)(=O)n2c(CN3CCOCC3)nc3ccccc32)c1	none (no result: A3G deaminase, A3A deaminase, PfGluPho inh, Neddyl block)
CC(=O)Nc1ccc(OCC(C)CN2CCC(C(O)(c3ccccc3)c3ccccc3)CC2)cc1 (stereo unspecified)	none (no result: A3G deaminase, A3A deaminase, PfGluPho inh, Neddyl block)
Cc1ccc(C(=O)c2oc3ccccc3c2NC(=O)c2cc(-c3cc(C)ccc3O)n[nH]2)cc1	Neddyl block 39.5 | Neddyl conf inactive
CSc1ccccc1NC(=S)N/N=C/c1cccn1Cc1ccc(F)cc1	Neddyl block 46.6 | Neddyl conf inactive
COC(=O)c1ccc(CNC(=O)COC(=O)/C=C/c2cccc(OC)c2)cc1	Neddyl block 46.0 (no result: A3G deaminase, A3A deaminase) | Neddyl conf inactive
CC(=O)Nc1cc(-c2ccc(C(=O)N3CCOCC3)cc2)cn2c(-c3ccc(F)c(Cl)c3)cnc12	none (no result: A3G deaminase, A3A deaminase, PfGluPho inh)
CC(=O)c1ccc(-c2cnc3c(NC=O)cc(-c4ccc(C(=O)NC5CC5)cc4)cn23)cc1	Neddyl block 48.4 (no result: A3G deaminase, A3A deaminase, PfGluPho inh) | Neddyl conf inactive
COc1cc(C(=O)N/N=C/c2sc(N3CCOCC3)nc2-c2ccccc2)cc(OC)c1OC	Neddyl block 52.1 | Neddyl conf inactive
Cc1cc(C)c2c(N)c(C(=O)c3ccccc3)sc2n1	Neddyl block 45.0 | Neddyl conf active
OC[C@@H]1CN(Cc2ccc(Cl)cc2)C[C@H](n2cnc3c(Nc4ccccc4)ncnc32)O1	Neddyl block 47.3 (not shown: A3G deaminase, A3A deaminase, PfGluPho inh)
CC(=O)Nc1c2c3c(cccc3n(C)c1=O)C(=O)c1ccccc1-2	none
CCOC(=O)CNC(=O)c1sc(NC(=O)c2cccc(F)c2)nc1C	none
COc1cc(-c2cc(NC(C)=O)c3ncc(-c4ccc(F)cc4)n3c2)cc(OC)c1OC	none (no result: A3G deaminase, A3A deaminase, PfGluPho inh)
O=C(N=C1N(Cc2ccccc2)C[C@]2(C=C3CCCCC3n3c(=O)n(-c4ccccc4)c(=O)n32)N1C(=O)OCc1ccccc1)c1ccccc1 (stereo partly specified)	none (no result: A3G deaminase, A3A deaminase, PfGluPho inh, Neddyl block)
O=C(NCc1ccccc1Cl)c1cnn2cccnc12	Neddyl block 39.4 | Neddyl conf inactive
OC[C@@H]1CN(Cc2ccco2)C[C@H](n2cnc3c(Nc4ccccc4)ncnc32)O1	Neddyl block 42.6 (not shown: A3G deaminase, A3A deaminase, PfGluPho inh)
O=C(N/N=C/c1ccc(N2CCOCC2)s1)c1ccc(NS(=O)(=O)c2cccs2)cc1	Neddyl block 49.9 | Neddyl conf active
COc1ccc(OC)c2[nH]c(=O)c(CCNC(=O)c3ccc4c(c3)OCO4)cc12	Neddyl block 40.8 | Neddyl conf inactive
Cc1ccc(S(=O)(=O)NCC2CN(S(=O)(=O)c3ccc(C)cc3)c3ccccc3C(=O)N2c2ccc(F)cc2)cc1 (stereo unspecified)	none (no result: A3G deaminase, A3A deaminase, PfGluPho inh, Neddyl block)
N#Cc1cc(-c2cccc(Cl)c2)c[nH]c1=O	none
CN(Cc1cccc(F)c1)C(=O)c1cc(S(=O)(=O)N2CCOCC2)ccc1N1CCCC1	none
Cc1ccc(-c2cc(N)n3nc(-c4ccc(C)cc4)cc3n2)cc1	none (not shown: Neddyl block)

Screening data deposited in PubChem by Sanford-Burnham Center for Chemical Genomics.
